Results published in PubChem BioAssay (NCI).
About 83,000 compounds went through this panel and 20% of them were active in at least one assay; those are over-represented in the sample as a whole.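 Note: values are percent growth. 100 is the growth of untreated cells, values between 100 and 0 indicate rising inhibition; between -100 and 0 indicates cell death.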 Active and inactive are the calls of the source. The calls were made as follows: active = growth percent below 10; inactive = the rest.

Tests used:
Assay in all cases: NCI-60 one-dose screen, 48 h (100 = growth as untreated, 0 = no growth, -100 = all killed)
[1] = system: SR leukemia; settings: 10 µM unless noted
[2] = system: RPMI-8226 leukemia; settings: 10 µM unless noted
[3] = system: OVCAR-8 ovarian; settings: 10 µM unless noted
[4] = system: OVCAR-5 ovarian; settings: 10 µM unless noted
[5] = system: OVCAR-4 ovarian; settings: 10 µM unless noted
[6] = system: SK-OV-3 ovarian; settings: 10 µM unless noted
[7] = system: IGROV1 ovarian; settings: 10 µM unless noted
[8] = system: OVCAR-3 ovarian; settings: 10 µM unless noted
[9] = system: HS 578T breast; settings: 10 µM
[10] = system: NCI/ADR-RES ovarian; settings: 10 µM unless noted
[11] = system: T-47D breast; settings: 10 µM unless noted
[12] = system: BT-549 breast; settings: 10 µM unless noted
[13] = system: MDA-MB-435 melanoma; settings: 10 µM unless noted
[14] = system: SW-620 colon; settings: 10 µM unless noted
[15] = system: MCF7 breast; settings: 10 µM unless noted
[16] = system: HCT-116 colon; settings: 10 µM unless noted
[17] = system: HCC-2998 colon; settings: 10 µM
[18] = system: KM12 colon; settings: 10 µM unless noted

Measured: growth

CCCCCCCCCCCC[n+]1ccccc1
inactive: [4] 14.6% | [5] 14.9% | [10] 75.4% | [14] 10.7%
active: [1] -20.7% | [2] -39.2% | [3] 0.812% | [6] -1.15% | [7] -37.5% | [8] -32.9% | [9] 6.1% | [11] 4.67% | [12] -37.4% | [13] -16.5% | [15] 5.23% | [16] 6.26% | [17] 9.96% | [18] -48.1%

Clc1ccc(Nc2nccc(Nc3ccc4[nH]ncc4c3)n2)cc1
active: [1] 2.66% | [18] 9.06%
inactive: [2] 18.3% | [3] 22.1% | [4] 64.9% | [5] 49.3% | [6] 88.4% | [7] 46.9% | [8] 52.1% | [9] 61.5% | [10] 38.9% | [11] 30.1% | [12] 53% | [13] 55.8% | [14] 33% | [15] 25% | [16] 39.4% | [17] 94.3%

COc1cc(-c2nc(C(=O)Nc3ccc(C)cc3)nn2-c2ccc(F)c(F)c2)cc(OC)c1OC
inactive: [1] 91.8% | [2] 103% | [3] 103% | [4] 117% | [5] 103% | [6] 89.1% | [7] 86.9% | [8] 107% | [9] 121% | [10] 93.6% | [11] 77.1% | [12] 100% | [13] 93.3% | [14] 110% | [15] 95.1% | [16] 95.7% | [17] 86.6% | [18] 102%

CCN(CC)CCOc1ccc(/C(=C(\C)c2ccc(Cl)cc2)c2ccc(Cl)cc2)cc1
inactive: [2] 14.5% | [3] 82.7% | [4] 80.2% | [5] 78.8% | [6] 103% | [7] 80% | [8] 83% | [9] 77.5% | [10] 81.5% | [11] 55.2% | [12] 85.2% | [13] 87.1% | [14] 30.8% | [15] 34.8% | [16] 47% | [17] 93.6% | [18] 40.3%
active: [1] 0.594%

COc1cc(NCCCN)c2ncccc2c1
inactive: [1] 68.5% | [2] 38.5% | [3] 82.1% | [4] 93.2% | [5] 84.1% | [6] 89.1% | [7] 95.7% | [8] 93.3% | [9] 92.2% | [10] 85.7% | [11] 91.9% | [12] 74.9% | [13] 83.8% | [14] 79.1% | [15] 90.1% | [16] 60.4% | [17] 83.5% | [18] 68.2%

CC(CCCC(=O)O)c1ccoc1 (configuration not stated)
inactive: [1] 102% | [2] 104% | [3] 109% | [4] 105% | [5] 99.7% | [6] 95.1% | [7] 102% | [8] 105% | [9] 112% | [10] 104% | [11] 89.6% | [12] 108% | [13] 107% | [14] 110% | [15] 94.1% | [16] 101% | [17] 96.7% | [18] 98.7%

C=C1C[C@H](O)[C@H](Br)C(C)(C)[C@@]12CCC(C)=C(Cl)C2
active: [1] 5.02% | [2] -18.2% | [13] 9.73% | [16] 9.9%
inactive: [3] 29% | [4] 43.3% | [5] 27.3% | [6] 12.1% | [7] 40.1% | [8] 35.2% | [9] 22.3% | [10] 22.1% | [11] 28.7% | [12] 26.4% | [14] 29.8% | [15] 16.3% | [17] 42.3% | [18] 13.7%

COc1cc(-c2nc(C(=O)NCC(=O)O)nn2-c2ccc(Cl)cc2)cc(OC)c1OC
inactive: [1] 106% | [2] 99% | [3] 102% | [4] 105% | [5] 105% | [6] 98.7% | [7] 105% | [8] 107% | [9] 106% | [10] 105% | [11] 99.5% | [12] 106% | [13] 108% | [14] 108% | [15] 96.3% | [16] 103% | [17] 100% | [18] 96.3%

COC(=O)[C@@H](NC(=O)[C@@H](OC)[C@@H]1Cc2cc3cc(OC4CC(OC5CC(O)C(O)C(C)O5)C(O)C(C)O4)c(C)c(O)c3c(O)c2C(=O)[C@H]1OC1CC(OC2CC(OC3CC(C)(O)C(O)C(C)O3)C(O)C(C)O2)C(O)C(C)O1)C(C)C (some centres not stated)
active: [1] -8.16% | [2] -1.18% | [4] 2.67% | [9] -13.9% | [12] -20.7% | [15] 6.73% | [16] 4.79% | [18] 4.63%
inactive: [3] 12.6% | [5] 13.4% | [6] 20.4% | [7] 32.3% | [8] 15.3% | [10] 69.6% | [11] 10.2% | [13] 18.9% | [14] 16.6% | [17] 11.2%
